MITF inh: inhibitors of human MITF; O75030; AlphaScreen MITF homodimerization, bead proximity signal; inhibition, % at 2.6 µM; 650,000 tested, 0.91% active; in the data active = inhibition above about 50%;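 also: 0% = vehicle wells with protein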
TEAD-YAP inh: TEAD-YAP interaction inhibition; inhibition, % at 9.12 µM; HEK-TIYL cells, TEAD-Gal4/YAP UAS-luciferase luminescence; 640,000 tested, 1.4% active; in the data active = inhibition above about 32%;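 also: 0% = median of test compound wells and 100% = reference inhibitor wells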
GPR151 activ: human GPR151 activation; Q8TDV0; PathHunter beta-arrestin GPR151 cells, luminescence; activation, % at 11.2 µM; 650,000 tested, 1% active; AID 1508602; in the data active = activation above about 4.9%;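 also: 0% = median of compound wells and 100% = cells with positive control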
FBW7 act: human FBW7 E3 ligase activation, primary screen; AID 1259310; normalized activity (activation), % at 26.1 µM; 650,000 tested, 0.13% active; AlphaScreen FBW7–phospho-cyclin E peptide binding, activator screen; Q969H0; in the data active = normalized activity above about 1.9%;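 also: purified mutant Fbw7 with reduced substrate affinity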
Target sequence (Q969H0 whole entry, looked up): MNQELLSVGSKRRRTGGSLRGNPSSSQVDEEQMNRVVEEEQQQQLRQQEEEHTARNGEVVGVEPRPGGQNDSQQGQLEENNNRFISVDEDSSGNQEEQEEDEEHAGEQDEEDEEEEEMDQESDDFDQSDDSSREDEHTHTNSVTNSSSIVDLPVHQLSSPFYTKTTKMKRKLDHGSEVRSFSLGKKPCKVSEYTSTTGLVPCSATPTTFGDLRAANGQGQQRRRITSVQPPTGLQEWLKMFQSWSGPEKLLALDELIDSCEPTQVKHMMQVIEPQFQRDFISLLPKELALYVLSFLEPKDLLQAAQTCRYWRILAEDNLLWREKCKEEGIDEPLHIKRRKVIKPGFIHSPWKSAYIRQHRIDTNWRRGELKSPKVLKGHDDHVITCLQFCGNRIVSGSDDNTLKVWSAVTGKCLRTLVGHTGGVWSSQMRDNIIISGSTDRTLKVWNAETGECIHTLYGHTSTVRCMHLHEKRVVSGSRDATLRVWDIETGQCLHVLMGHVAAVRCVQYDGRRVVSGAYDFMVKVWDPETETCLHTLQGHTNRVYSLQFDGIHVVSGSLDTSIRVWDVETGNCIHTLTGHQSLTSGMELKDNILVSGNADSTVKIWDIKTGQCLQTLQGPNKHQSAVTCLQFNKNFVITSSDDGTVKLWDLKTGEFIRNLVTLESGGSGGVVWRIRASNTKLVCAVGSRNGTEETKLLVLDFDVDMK
* hit, by the source's call; ! = not confirmed by another sample. Compounds with a hit are over-represented: about 3.4% of the library has one in this group of screens.

SMILES	MITF inh	TEAD-YAP inh	GPR151 activ	FBW7 act
O=C(Nc1nc2ccc(C(=O)N3CCOCC3)cc2s1)c1cccs1	15	42*	-9	0
Cc1ccc(C(=O)Cn2cncn2)cc1	2	4	2	0
CN(C)c1ccc(-c2nc(-c3cc4cc(Cl)ccc4oc3=O)cs2)cc1	16	4	2	0
CC(=O)Nc1ccc(Nc2nc(-c3c(C)nc4ccccn34)cs2)cc1	-6	50*	0	0
CCOC(=O)c1[nH]c(C)c(C(=O)/C=C/c2ccc(N(C)C)c([N+](=O)[O-])c2)c1C	13	50*	1	0
Fc1cc(-c2nc(Nc3cccc(Cn4cncn4)c3)ncc2F)cc(N2CCOCC2)c1	2	88*	1	0
CN1C(=O)N(C)C2(c3ccccc3)NN3C(=O)CSC3=NC12c1ccccc1 (centres undefined)	0	-3	0	0
COC(=O)c1cc2c(=O)n3cccc(C)c3nc2n(Cc2cccnc2)c1=N	12	1	-2	0
COc1cccc(/C=N/Nc2ccc3ccccc3n2)c1OC	-12	98*	-3	0
O=[N+]([O-])c1cc(CN2CCN(c3ccccc3)CC2)c(O)c2ncccc12	61*	48*	0	-1
O=C1c2cccc3c(Cl)ccc(c23)C(=O)N1O	1	45*	-2	0
COc1ccccc1NC(=O)CCCc1nc(-c2ccc(C)cc2)no1	5	10	0	0
Cc1cc(N/N=C/c2cc([N+](=O)[O-])ccc2O)nc(-c2ccccc2O)n1	-12	77*	0	0
COc1cc(C2Nc3ccc(C(=O)c4ccccc4)cc3NC3=C2C(=O)CC(C)(C)C3)ccc1O (centres undefined)	-1	41*	0	0
O=C(Cc1ccc(Br)cc1)Nc1ccncc1	-5	50*	2	0
CN(C)CCNC(=O)c1cc2c(Cl)nc3ccccc3c2s1	18	55*	-2	0
COc1cc(-c2cn[nH]c2)cc2c(=O)[nH]c([C@H](N)Cc3cccc(F)c3)nc12	-2	72*	-1	0
Cc1ccc(N2C(=O)C(Cl)=C(N(C)c3ccccc3)C2=O)cc1	19	52*	0	0
CSc1ccc(CN2CCN(C(=O)c3ccc(-c4ccccc4)cc3)CC2)cc1	1	7	0	0
Clc1ccc(CNC2CCN(Cc3ccccc3)CC2)cc1	-11	7	1	0
Cc1ccc(-c2cn3nc(N4CCC(C(=O)NCc5cccs5)CC4)sc3n2)cc1	12	-60	2	0
CC(=O)Nc1ccc(Cl)c(NC(=O)c2ccco2)c1	3	-6	4	0
CC1CCN(CCCC(=O)c2ccc(F)cc2)CC1	10	7	0	0
COc1cc(C(=O)Nc2nnc(Cc3ccccc3)s2)cc(OC)c1OC	0	3	-1	0
Cc1ccc(NC(=O)CSc2nnc(-c3ccccc3)c(-c3ccccc3)n2)cc1	13	5	-1	0
SMILES	MITF inh	TEAD-YAP inh	GPR151 activ	FBW7 act
Cc1c(C(=O)Nc2ccc(C(F)(F)F)cc2)sc2ncnc(N3CCCCC3)c12	-3	5	1	0
Brc1cccc(CNCc2cccnc2)c1	16	4	1	0
COc1ccc(N/C=C/C(=O)c2ccccc2)cc1	3	84*	-8	0
O=C(Nc1ccc(O)cc1)c1ccccc1Br	-1	76*	0	0
CCSC1=NSC2=NC(=O)/C(=C\c3ccc([N+](=O)[O-])cc3)C(=N)N12	-4	-8	0	0
CCOc1cc(C(=O)Nc2sccc2C(N)=O)cc(OCC)c1OCC	2	36*	1	0
N#Cc1c(Cl)nc(Nc2ccccc2)c(Cl)c1Cl	12	33*	0	1
CC12NC(=S)NC(c3ccccc3O1)C2C(=O)Nc1ccc(Cl)cc1 (centres undefined)	22	-4	-1	0
Cc1ncn(-c2ccc(Nc3ncc4cccc(-c5ncco5)c4n3)cc2)n1	43	70*	-1	1
c1ccc(OCCNc2nc(Nc3ccccn3)nc3c2ncn3-c2ccsc2)cc1	3	11	0	0
CN(C)S(=O)(=O)NCC1CCCN(Cc2cccc(C(F)(F)F)c2)C1 (centres undefined)	0	12	1	0
O=C1N[C@H](CO)C(=O)N2CCN(C(=O)c3cc(F)cc(F)c3)C[C@H]12	-11	4	1	0
COc1cc(Nc2nc(-c3ccc(N4CCOCC4)nc3)nc3nc[nH]c23)cc(OC)c1OC	21	52*	-1	1
O=C1N/C(=C/c2ccccc2)C(=O)N1c1cccc(Cl)c1	9	0	5	0
Cc1cc2c(cc1C)C(c1ccccc1OC(C)C)CC(=O)N2 (centres undefined)	7	55*	2	0
Cc1ccc(C(=O)COC(=O)CN2C(=O)C3C4CCC(C4)C3C2=O)cc1[N+](=O)[O-] (centres undefined)	-14	-7	-1	0
CCCCOc1ccccc1C1CC(=O)Nc2cc(C)c(C)cc21 (centres undefined)	12	4	1	0
Cc1ncn(-c2ccc(Nc3ncc(C)c(Nc4ccccc4C(N)=O)n3)cc2)n1	7	88*	0	1
CC1CCCC(C)N1C(=O)c1nn2c(c1Br)NC(c1cccs1)CC2C(F)(F)F (centres undefined)	4	12	0	0
CCCCOc1ccc(S(=O)(=O)n2cnc3cc(C)c(C)cc32)cc1	-4	48*	-1	0
O=C(Nc1ccccc1)c1ccc2nc(NC(=O)C3CCCCC3)sc2c1	-7	2	-2	0
Cn1c(-c2cccc([N+](=O)[O-])c2)cnc1NCc1cccc([N+](=O)[O-])c1	38	8	-1	0
COc1cc2nc(CN3c4ccccc4CC3C)[nH]c(=O)c2cc1OC (centres undefined)	1	48*	1	0
O=C1CC(c2ccccc2)N=C(SCC(=O)Nc2ccc(Cl)cc2)N1 (centres undefined)	-9	5	5	0
CCN(CC)S(=O)(=O)c1ccc2[nH]c3nc(SCc4cccnc4)nnc3c2c1	8	37*	2	0
SMILES	MITF inh	TEAD-YAP inh	GPR151 activ	FBW7 act
COc1ccc(NS(=O)(=O)c2c[nH]c(=O)[nH]c2=O)cc1OC	10	2	-2	0
Fc1cnc(Nc2ccc(Cn3ccnc3)cc2)nc1-c1cc(N2CCOCC2)cc(C(F)(F)F)c1	-284	40*	2	0
CCCCCC1CCC(c2ccc(-c3nnc(-c4ccc(OCCCC)cc4)o3)cc2)CC1 (centres undefined)	17	-2	-2	0
CCN(CC)S(=O)(=O)c1ccc(Cl)c(C(=O)Oc2cccc(NC(=O)c3ccc(OC)cc3)c2)c1	2	67*	-2	0
Clc1cccc(CN2CCN(c3ncccn3)CC2)c1	49	-4	3	0
Cc1ccc(NC2OC(=O)c3ccccc32)cc1 (centres undefined)	11	1	-1	0
CCCCc1nc(SCc2cccnc2)c2c(=O)n(C)c(=O)n(C)c2n1	-10	8	2	0
CNS(=O)(=O)c1ccccc1Nc1cc(Nc2ccccc2S(=O)(=O)NC)c(C(F)(F)F)cn1	21	1	2	0
O=C(CN1CCCC1)N/N=C/c1c(O)ccc2ccccc12	58*	88*	0	-2
c1ccc2nc(-c3nc4ccccc4o3)ccc2c1	0	77*	-10	0
COc1ccc(-c2cc(NCc3cccc(C(F)(F)F)c3)nc(N)n2)cc1	9	3	0	0
O=C(N/N=C/c1c(O)ccc2ccccc12)c1ccccc1O	-31	75*	1	0
CCOC(=O)c1ccc(N2C(=O)/C(=C\c3ccco3)C(C(=O)OC)=C2C)cc1	67*	8	-1	0

Screening data deposited in PubChem by The Scripps Research Institute Molecular Screening Center.
